Results on eight molecules are retold here after PubChem BioAssay (Tox21).

Inconclusive results are not listed. Some compounds were tested as several samples or in several runs, with calls that do not always agree. The source made the active and inactive calls. Unless noted, calls come from the whole dose curve; as a rule, active = well fitted curve in the direction sought with a large enough effect in the repeat runs; inconclusive = weak or mixed curves; inactive = no such curve, though single readings can be large; an effect the other way counts as inactive or inconclusive.

Test [1] is described as follows: qHTS assay to identify small molecule agonists of the peroxisome proliferator-activated receptor delta (PPARd) signaling pathway - cell viability counter screen (AID 743211). Note: nearly all actives have a fitted effect of over 55% in size. The gist of the method: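 In the same wells used for beta-lactamase reporter measurement, cytotoxicity is scored by CellTiter-Glo. HEK293H PPARd-bla cells receive compound for 17 h at 37C following a 5 h settling period.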

Test [2] addresses Peroxisome proliferator-activated receptor delta (Homo sapiens) (UniProt Q03181). Put plainly: qHTS assay to identify small molecule agonists of the peroxisome proliferator-activated receptor delta (PPARd) signaling pathway (AID 743212; calls by dose curve). The gist of the method:
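Read-out: beta-lactamase FRET fluorescence after 2 h room-temperature incubation with LiveBLAzer B/G substrate. Cells were HEK293H carrying a UAS-bla reporter for PPARd, treated at 37 C with DMSO-dissolved compounds.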

Test [3] is described as follows: qHTS assay to identify small molecule antagonists of the peroxisome proliferator-activated receptor delta (PPARd) signaling pathway - cell viability counter screen (AID 743213). Note: nearly all actives have a fitted effect of over 50% in size. The gist of the method:
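Viability counter-screen, qHTS format: PPARd-bla HEK293H, L165041 300 nM final, 17 h compound exposure at 37 C, CellTiter-Glo luminescence after 30 min RT.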

Test [4] has as its target Peroxisome proliferator-activated receptor delta (Homo sapiens) (UniProt Q03181). As to the kind of experiment: qHTS assay to identify small molecule antagonists of the peroxisome proliferator-activated receptor delta (PPARd) signaling pathway (AID 743215; active = well fitted inhibition curve with a large enough effect in the signal ratio in the repeat runs, not every such curve was filed as active; the % refers to the signal ratio;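 note: cells stimulated with agonist L165041 at 300 nM final during compound exposure; series mostly up to about 62 µM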). The gist of the method: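 Screen format: qHTS, antagonist mode. HEK293H PPARd-bla cells received compound and 300 nM L165041 (final), 17 h, 37 C. Beta-lactamase detected via FRET substrate fluorescence, 2 h, room temperature.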
(In qHTS, concentration-response curves come from the screen itself.)

Test [5] concerns the target Bile acid receptor (Homo sapiens) (UniProt Q96RI1). Put plainly: qHTS assay to identify small molecule antagonists of the farnesoid-X-receptor (FXR) signaling pathway (AID 743217; active = well fitted inhibition curve with a large enough effect in the signal ratio in the repeat runs, not every such curve was filed as active; the % refers to the signal ratio). The method, boiled down: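 Quantitative HTS, beta-lactamase reporter format: FXR-UAS-bla HEK 293T cells co-treated 16 h at 37 °C with compounds and 50 uM final chenodeoxycholic acid, then read by B/G FRET fluorescence.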

Test [6] can be described thus: qHTS assay to identify small molecule agonists of the farnesoid-X-receptor (FXR) signaling pathway - cell viability counter screen (AID 743218). Note: nearly all actives have a fitted effect of over 45% in size. The gist of the method: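 Same-well cytotoxicity check on FXR-UAS-bla HEK 293T cells: 5 h attachment, 16 h compound at 37 C, CellTiter-Glo luminescence read at room temperature after 30 min.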
The target in test [7] is Bile acid receptor (Homo sapiens) (UniProt Q96RI1). As to the kind of experiment: qHTS assay to identify small molecule agonists of the farnesoid-X-receptor (FXR) signaling pathway (AID 743220; active = well fitted activation curve with a large enough effect in the signal ratio in the repeat runs, not every such curve was filed as active; the % refers to the signal ratio). The method, boiled down:
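FXR-UAS-bla HEK 293T cells carrying a UAS-driven beta-lactamase reporter were plated for 5 h at 37C/5% CO2, then exposed to DMSO-dissolved Tox21 10K compounds for 16 h at 37C. A LiveBLAzer B/G FRET substrate was loaded for 2 h at room temperature before fluorescence reading.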

Test [8] in a line: qHTS assay to identify small molecule antagonists of the farnesoid-X-receptor (FXR) signaling pathway - cell viability counter screen (AID 743221; active = well fitted cell-killing curve with a large enough effect in the repeat runs, not every such curve was filed as active; note: nearly all actives have a fitted effect of over 50% in size). The method, boiled down: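 Here viability was scored by luminescence after CellTiter-Glo addition to wells already read for beta-lactamase. Prior treatment: compound plus CDCA (50 uM final), 16 h, 37 C, HEK 293T FXR-bla cells.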
Test [9] has as its target Vitamin D3 receptor (Homo sapiens) (UniProt P11473). Put plainly: qHTS assay to identify small molecule agonists of the vitamin D receptor (VDR) signaling pathway (AID 743222; calls by dose curve). The gist of the method: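 Using LiveBLAzer B/G FRET detection, agonism was scored in VDR-bla cells exposed overnight (16 h, 37C) to DMSO-dissolved compounds; substrate incubation was 2 h at room temperature.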

Test [10] has the same target. As to the kind of experiment: qHTS assay to identify small molecule antagonists of the vitamin D receptor (VDR) signaling pathway (AID 743223; active = well fitted inhibition curve with a large enough effect in the signal ratio in the repeat runs, not every such curve was filed as active; the % refers to the signal ratio). The gist of the method: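 Inhibition of agonist-driven VDR signalling is scored in VDR-bla cells: 3 nM final 1alpha,25-dihydroxyvitamin D3 plus compound, 16 h at 37C, then beta-lactamase detection by FRET substrate fluorescence after 2 h.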

Test [11] can be described thus: qHTS assay to identify small molecule agonists of the vitamin D receptor (VDR) signaling pathway - cell viability counter screen (AID 743224). Note: series mostly up to about 63 µM; nearly all actives have a fitted effect of over 50% in size. The method, boiled down: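 Counter screen for cytotoxicity: VDR-bla cells at 2,000 cells/well, 16 h compound exposure, then CellTiter-Glo luminescence after the beta-lactamase measurement.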
Test [12] is described as follows: qHTS assay to identify small molecule antagonists of the vitamin D receptor (VDR) signaling pathway - cell viability counter screen (AID 743225). Note: nearly all actives have a fitted effect of over 50% in size. The method, boiled down: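 Compounds were pinned onto VDR-bla HEK 293T cells together with 1-alpha,25-dihydroxyvitamin D3 at 3 nM final. After 16 h at 37C and 5% CO2 plus the reporter readout, cell viability was measured by CellTiter-Glo luminescence (30 min, room temperature).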

Test [13] can be described thus: qHTS assay to identify small molecule agonists of the NFkB signaling pathway (AID 1159509; active = well fitted curve in the direction sought with a large enough effect in the signal ratio in the repeat runs, not every such curve was filed as active; the % refers to the signal ratio; note: series mostly up to about 61 µM). The method, boiled down: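 Readout: FRET fluorescence, 405 nm excitation, 460/530 nm emission; beta-lactamase expression disrupts FRET. Cells: ME-180 stably carrying NF-kB-driven bla reporter. Compound exposure 5 hr, 37 C, 5% CO2.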
Test [14] in a line: qHTS assay to identify small molecule agonists of the NFkB signaling pathway - cell viability counter screen (AID 1159515; calls by dose curve; note: series mostly up to about 61 µM; nearly all actives have a fitted effect of over 55% in size). The method, boiled down:
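Counter screen run alongside the NFkB-bla agonist assay: ME-180 reporter cells exposed to compounds for 5 hr, then lysed with CellTiter-Glo in the same wells. Luminescence, read after 30 min, reflects viable cells.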

Test [15] can be described thus: qHTS assay to identify small molecule agonists of the endoplasmic reticulum stress response signaling pathway (AID 1159516; active = well fitted activation curve with a large enough effect in the signal ratio in the repeat runs, not every such curve was filed as active; the % refers to the signal ratio). The method, boiled down: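 For this screen, HeLa cells stably carrying beta-lactamase under the ER stress response element received test compounds, positive controls or DMSO for 5 hr at 37 C; B/G FRET substrate was then added and dual-wavelength emission recorded.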

A short description of test [16]: qHTS assay to identify small molecule agonists of the endoplasmic reticulum stress response signaling pathway - cell viability counter screen (AID 1159517; calls by dose curve). The gist of the method: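 Steps: seed 1,500 ESRE-bla HeLa cells per well; incubate overnight at 37 C, 5% CO2; add compounds in DMSO for 5 hr; run FRET substrate 2 hr RT; add CellTiter-Glo, wait 30 min, read luminescence.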

Test [17] can be described thus: qHTS assay to identify small molecule antagonists of the retinoid-related orphan receptor gamma (ROR-gamma) signaling pathway - cell viability counter screen (AID 1159520). Note: nearly all actives have a fitted effect of over 50% in size. The gist of the method: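 Tet-on ROR gamma CHO cells were given compounds for 2 hr, then doxycycline hyclate at 1 uM final, and incubated 16 hr at 37 C. Viability was measured as ATP content by CellTiter-Glo luminescence.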

In test [18] the target is Nuclear receptor ROR-gamma (Homo sapiens) (UniProt P51449). Put plainly: qHTS assay to identify small molecule antagonists of the retinoid-related orphan receptor gamma (ROR-gamma) signaling pathway (AID 1159521; note: nearly all actives have a fitted effect of over 50% in size; note: potency is the fitted concentration of half-maximal effect). The method, boiled down: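 Test compounds were applied to Tet-on RORγ CHO cells 2 h ahead of doxycycline hyclate (1 uM final). Luciferase reporter activity was quantified by luminescence after 16 h at 37 C and 5% CO2.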

Test [19] is described as follows: qHTS assay to identify small molecule agonists of the AP-1 signaling pathway - cell viability counter screen (AID 1159525; calls by dose curve; note: nearly all actives have a fitted effect of over 55% in size; note: potency is the fitted concentration of half-maximal effect). The method, boiled down: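 Same-well cytotoxicity counter screen of the Tox21 10K library in ME-180 cells. The readout is ATP-dependent luminescence after 5 h compound treatment. Data are normalised to DMSO and tetra n-octyl ammonium bromide controls.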

Test [20] can be described thus: qHTS assay to identify small molecule agonists of the AP-1 signaling pathway (AID 1159526; calls by dose curve).

Sequence of Bile acid receptor (Homo sapiens) (Q96RI1 whole entry, looked up): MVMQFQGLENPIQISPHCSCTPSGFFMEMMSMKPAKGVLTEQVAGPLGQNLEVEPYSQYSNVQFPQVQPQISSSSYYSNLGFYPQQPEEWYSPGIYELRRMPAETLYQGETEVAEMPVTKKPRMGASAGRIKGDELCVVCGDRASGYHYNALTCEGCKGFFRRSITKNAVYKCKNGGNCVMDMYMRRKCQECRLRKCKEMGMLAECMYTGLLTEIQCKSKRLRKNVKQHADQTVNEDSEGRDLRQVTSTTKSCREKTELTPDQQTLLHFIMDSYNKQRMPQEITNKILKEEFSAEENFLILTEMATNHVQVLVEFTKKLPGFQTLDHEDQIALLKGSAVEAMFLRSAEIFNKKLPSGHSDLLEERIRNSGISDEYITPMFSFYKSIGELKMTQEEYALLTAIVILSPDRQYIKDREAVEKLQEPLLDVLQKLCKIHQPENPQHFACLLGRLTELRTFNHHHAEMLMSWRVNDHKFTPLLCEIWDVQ
Sequence of Vitamin D3 receptor (Homo sapiens) (P11473 whole entry, looked up): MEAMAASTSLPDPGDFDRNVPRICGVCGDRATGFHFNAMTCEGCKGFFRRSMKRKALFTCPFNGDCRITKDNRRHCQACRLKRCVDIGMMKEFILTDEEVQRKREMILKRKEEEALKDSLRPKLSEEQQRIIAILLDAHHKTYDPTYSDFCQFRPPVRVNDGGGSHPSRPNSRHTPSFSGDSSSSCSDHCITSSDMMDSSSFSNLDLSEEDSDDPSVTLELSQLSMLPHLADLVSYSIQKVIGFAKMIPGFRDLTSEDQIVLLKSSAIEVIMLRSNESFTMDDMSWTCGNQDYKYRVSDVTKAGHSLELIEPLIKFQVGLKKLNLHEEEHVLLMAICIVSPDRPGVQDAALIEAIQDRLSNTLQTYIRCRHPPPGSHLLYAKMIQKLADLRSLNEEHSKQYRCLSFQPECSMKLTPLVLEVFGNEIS
Sequence of Peroxisome proliferator-activated receptor delta (Homo sapiens) (Q03181 whole entry, looked up): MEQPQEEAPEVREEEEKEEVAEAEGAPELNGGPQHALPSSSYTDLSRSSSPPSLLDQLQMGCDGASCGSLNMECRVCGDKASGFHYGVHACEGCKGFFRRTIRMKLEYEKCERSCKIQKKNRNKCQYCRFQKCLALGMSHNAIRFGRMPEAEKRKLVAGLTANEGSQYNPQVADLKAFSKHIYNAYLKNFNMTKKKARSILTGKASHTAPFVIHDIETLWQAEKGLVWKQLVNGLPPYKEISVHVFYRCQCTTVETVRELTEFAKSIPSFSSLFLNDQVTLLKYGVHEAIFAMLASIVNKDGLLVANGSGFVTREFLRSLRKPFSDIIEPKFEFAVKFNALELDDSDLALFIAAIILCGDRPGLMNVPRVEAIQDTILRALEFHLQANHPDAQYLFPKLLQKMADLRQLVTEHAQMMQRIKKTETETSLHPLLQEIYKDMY

With `CCCC1COC(Cn2cncn2)(c2ccc(Cl)cc2Cl)O1` (stereo unspecified), the molecule was called inactive in [1], in [2], in test [3], in test [5], in test [6] and in test [7]. Moreover, the result in test [8], in [9], in test [10], in [11], in [12] and in [13] was inactive. In addition, the outcome in test [14], in [15] and in test [16] was inactive. Further, the Potency entry in [4], in test [17], in test [19] and in test [20] was “inactive” each time. Moreover, the Potency in test [18] is 43.3 µM (active).

As for `CCC12COCN1COC2`, the result in test [1], in [2], in [3], in test [6], in [8] and in test [9] was inactive. Besides, the call in test [10], in test [11], in test [12], in test [13], in test [14] and in test [15] was inactive. The molecule was classed as inactive in test [16]. The Potency result in test [4], in test [18], in test [19] and in [20] was “inactive” throughout.

Turning to `CN(N=O)c1ccccc1`, the molecule was classed as inactive in test [1], in [2], in [3], in test [5], in [6] and in test [7]. Further, the result in [8], in [9], in test [10], in test [11], in test [12] and in test [13] was inactive. Besides, the result in test [14], in test [15] and in test [16] was inactive. The Potency result in test [4], in test [17], in test [18] and in test [20] was “inactive” in each case.

Turning to `COC(=O)NC(=S)Nc1ccccc1NC(=S)NC(=O)OC`, the result in test [1], in [2], in test [3], in test [5], in [6] and in test [7] was inactive. Moreover, the call in [8], in test [9], in [10], in test [11], in [12] and in test [13] was inactive. Also, the molecule was called inactive in test [14], in test [15] and in [16]. Also, the Potency result in [4], in [17], in test [18], in [19] and in test [20] was “inactive” in each case.

For the molecule `CCC[N+](=O)[O-]`, the molecule was called inactive in test [1], in [2], in [3], in test [5], in test [6] and in test [7]. For the same molecule, the molecule was called inactive in [8], in test [9], in test [10], in test [11], in test [12] and in [13]. The result in [14], in test [15] and in test [16] was inactive. Moreover, the Potency result in test [4], in test [17] and in test [20] was “inactive” in each case. In addition, the Potency is 4.25 µM (active) and inactive in [18]; 15.2 µM (active) and inactive in test [19].

As for `CCOP(OCC)OCC`, the molecule was classed as inactive in test [1], in test [3], in test [5], in test [6], in [7] and in test [8]. Moreover, the molecule was called inactive in test [11], in test [12], in test [13], in [14], in test [15] and in test [16]. The Potency result in test [18], in [19] and in test [20] was “inactive” each time.

In the case of `Cc1ccccc1O`, the molecule was called inactive in test [1], in test [2], in test [3], in test [6], in [8] and in test [9]. Besides, the molecule was called inactive in [10], in [11], in test [12], in [13], in test [14] and in [15]. In addition, the molecule was called inactive in test [16]. Further, the Potency result in test [4], in [17], in test [18], in test [19] and in [20] was “inactive” throughout.

Regarding `Nc1ccccc1C(=O)O`, the call in test [1], in [3], in test [5], in test [6], in test [7] and in [8] was inactive. For the same molecule, the result in test [9], in test [10], in test [11], in [12], in test [13] and in [14] was inactive. For the same molecule, the call in [15] and in [16] was inactive. Further, the Potency result in test [17], in test [19] and in test [20] was “inactive” throughout.
